Experimental data published in PubChem BioAssay.
For some of these results: Results with a measured potency or affinity are listed apart. Active and inactive are the calls of the source. Unless noted, the rule behind the calls is not given here.

Assays:
[1] = antimalarial activity against Dd2 strain (AID 2302;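 active = growth inhibition above 50% at the single 2 µM test dose, taken to imply half-maximal potency below 2 µM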;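 note: 0% = DMSO untreated growth and 100% = chloroquine plus artemisinin killed control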); details: P. falciparum Dd2 in RBCs, LDH growth readout, 72 h; at 2 µM; stronger effect = higher value
[2] = HepG2 cytotoxicity, primary screen, cytotoxicity control for P. falciparum antimalarial project, cell-based, ATP luminescence (AID 2303;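 active = inhibition above 50%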;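 note: 0% = DMSO wells and 100% = digitonin-killed cells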); details: HepG2 viability, 24-48 h, at 10 µM, stronger effect = higher value
[3] = target: L-lactate dehydrogenase (Plasmodium falciparum (isolate CDC / Honduras)) (UniProt Q27743); experiment: PfLDH activity inhibition – cell lysate, 3D7 strain, counter-screen for P. falciparum growth inhibition project (AID 2304);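 note: 0% = vehicle and 100% = reference inhibitor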; details: P. falciparum 3D7 crude extract, LDH APAD/NBT absorbance; at 2 µM; stronger effect = higher value
L-lactate dehydrogenase (Plasmodium falciparum (isolate CDC / Honduras)), sequence (Q27743 whole entry, looked up): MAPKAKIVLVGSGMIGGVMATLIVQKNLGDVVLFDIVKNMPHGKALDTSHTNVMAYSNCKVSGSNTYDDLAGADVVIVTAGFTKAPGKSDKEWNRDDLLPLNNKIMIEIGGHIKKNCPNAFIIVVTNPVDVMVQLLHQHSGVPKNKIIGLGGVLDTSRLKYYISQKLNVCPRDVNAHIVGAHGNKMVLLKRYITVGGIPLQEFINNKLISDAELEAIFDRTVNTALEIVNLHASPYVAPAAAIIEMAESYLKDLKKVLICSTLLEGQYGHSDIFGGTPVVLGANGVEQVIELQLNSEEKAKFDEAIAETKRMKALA

[4] = inhibition of 3D7 malaria parasite growth – strain 3D7 (AID 2306);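 note: 0% = DMSO wells and 100% = chloroquine plus artemisinin control wells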; details: P. falciparum 3D7 erythrocytic growth, LDH absorbance, 72 h; at 2 µM; stronger effect = higher value
[5] = target: Calcium-dependent protein kinase 1 (Plasmodium falciparum (isolate 3D7)) (UniProt P62344); experiment: PfCDPK1 kinase inhibitors, biochemical, TCAMS library (AID 1159585; cut-off not given, nearly all actives have IC50 up to about 0.98 µM;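 note: inhibitors leave more ATP so luminescence rises with inhibition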); details: recombinant PfCDPK1, Kinase-Glo ATP depletion luminescence
Calcium-dependent protein kinase 1 (Plasmodium falciparum (isolate 3D7)), sequence (P62344 whole entry, looked up): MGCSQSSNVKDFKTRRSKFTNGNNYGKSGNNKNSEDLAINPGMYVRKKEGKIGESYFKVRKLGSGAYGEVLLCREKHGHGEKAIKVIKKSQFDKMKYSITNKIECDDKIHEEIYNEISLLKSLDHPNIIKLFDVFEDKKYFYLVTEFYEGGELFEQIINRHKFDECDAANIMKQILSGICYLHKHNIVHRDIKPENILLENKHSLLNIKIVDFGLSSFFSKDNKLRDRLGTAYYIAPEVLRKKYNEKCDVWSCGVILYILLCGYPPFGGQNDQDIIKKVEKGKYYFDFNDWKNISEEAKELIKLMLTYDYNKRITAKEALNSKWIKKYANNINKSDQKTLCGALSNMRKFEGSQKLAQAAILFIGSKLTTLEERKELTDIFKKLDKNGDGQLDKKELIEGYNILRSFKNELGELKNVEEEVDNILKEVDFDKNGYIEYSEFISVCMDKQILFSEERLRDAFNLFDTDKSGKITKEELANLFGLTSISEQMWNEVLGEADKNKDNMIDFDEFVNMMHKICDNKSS

[6] = target: Plasmodium falciparum protein kinase 6 (PK6, PF3D7_1337100) (UniProt Q8IDW1); experiment: PfPK6 kinase inhibitors, biochemical, TCAMS library (AID 1159586); details: recombinant PfPK6, Kinase-Glo ATP depletion luminescence
Plasmodium falciparum protein kinase 6 (PK6, PF3D7_1337100), sequence (Q8IDW1 1-305): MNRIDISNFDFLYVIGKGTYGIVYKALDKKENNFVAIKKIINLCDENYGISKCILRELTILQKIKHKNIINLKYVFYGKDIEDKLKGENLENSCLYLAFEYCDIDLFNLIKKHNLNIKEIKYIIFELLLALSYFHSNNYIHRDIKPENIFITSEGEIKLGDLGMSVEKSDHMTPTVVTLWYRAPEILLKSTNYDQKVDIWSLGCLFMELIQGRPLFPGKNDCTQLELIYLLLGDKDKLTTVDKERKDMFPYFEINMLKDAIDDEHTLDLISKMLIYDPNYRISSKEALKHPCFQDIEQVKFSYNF

[7] = target: Protein kinase 7 (PK7), Plasmodium falciparum 3D7 (PF3D7_0213400) (UniProt Q7YTF7); experiment: inhibition of Plasmodium PK7 catalytic activity – biochemical, TCAMS antimalarial set, Kinase-Glo luminescence (AID 1159587); details: recombinant PfPK7, Kinase-Glo ATP depletion luminescence
Protein kinase 7 (PK7), Plasmodium falciparum 3D7 (PF3D7_0213400), sequence (Q7YTF7 1-343): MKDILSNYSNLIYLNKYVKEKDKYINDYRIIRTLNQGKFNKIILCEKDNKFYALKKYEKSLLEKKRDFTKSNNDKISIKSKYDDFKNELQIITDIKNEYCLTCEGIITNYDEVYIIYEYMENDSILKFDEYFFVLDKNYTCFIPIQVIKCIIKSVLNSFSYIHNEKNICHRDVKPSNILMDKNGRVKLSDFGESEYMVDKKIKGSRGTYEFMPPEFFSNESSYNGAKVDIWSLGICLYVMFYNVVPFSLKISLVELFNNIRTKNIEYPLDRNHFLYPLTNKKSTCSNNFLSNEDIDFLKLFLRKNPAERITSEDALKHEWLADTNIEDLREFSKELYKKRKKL

[8] = target: Calcium-dependent protein kinase 4 (Plasmodium falciparum (isolate 3D7)) (UniProt Q8IBS5); experiment: PfCDPK4 kinase inhibitors, biochemical, TCAMS library (AID 1159588; cut-off not given, nearly all actives have IC50 up to about 0.91 µM); details: recombinant PfCDPK4, Kinase-Glo ATP depletion luminescence
Calcium-dependent protein kinase 4 (Plasmodium falciparum (isolate 3D7)), sequence (Q8IBS5 whole entry, looked up): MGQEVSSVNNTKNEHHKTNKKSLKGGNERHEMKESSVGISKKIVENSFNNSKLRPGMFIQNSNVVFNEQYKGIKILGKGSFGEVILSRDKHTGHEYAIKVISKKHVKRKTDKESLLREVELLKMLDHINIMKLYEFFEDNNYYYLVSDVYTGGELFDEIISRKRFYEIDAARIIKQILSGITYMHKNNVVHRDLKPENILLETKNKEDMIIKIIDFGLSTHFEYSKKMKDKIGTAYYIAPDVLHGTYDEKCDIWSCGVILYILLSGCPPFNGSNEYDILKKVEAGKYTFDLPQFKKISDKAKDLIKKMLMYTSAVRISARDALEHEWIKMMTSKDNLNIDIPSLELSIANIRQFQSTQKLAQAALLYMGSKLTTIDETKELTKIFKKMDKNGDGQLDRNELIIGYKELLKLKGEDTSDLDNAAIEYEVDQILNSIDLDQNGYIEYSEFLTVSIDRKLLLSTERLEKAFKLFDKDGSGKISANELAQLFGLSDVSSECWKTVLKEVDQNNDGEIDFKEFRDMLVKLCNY

Structure (SMILES) | growth inhibition [1] | inhibition [2] | inhibition [3] | growth inhibition [4] | outcome [5] | outcome [6] | outcome [7] | outcome [8]
COc1cc2nc(NCCn3cccn3)nc(NCCc3ccccc3)c2cc1OC | 100% (active) | 12% (inactive) | -3% (inactive) | 102% (active) | inactive | inactive | inactive | inactive
CCCCCCCC1=NN2C(=N)C(=Cc3cc(Br)c(OCc4ccc(F)cc4)c(OCC)c3)C(=O)N=C2S1 | -6% (inactive) | 4% (inactive) | 0% (inactive) | 95% (active) | inactive | inactive | inactive | inactive
Cc1cccc2[nH]c(-c3ccc(-c4cccc(CNCCCN5CCCC5=O)c4)cc3)nc12 | 3% (inactive) | 6% (inactive) | -8% (inactive) | 96% (active) | inactive | inactive | inactive | inactive
Clc1ccc(-c2cnc3ccc(NCc4ccncc4)nn23)cc1 | 98% (active) | 25% (inactive) | 2% (inactive) | 98% (active) | inactive | inactive | inactive | inactive
CC(C)(C)c1ccc(OCC(=O)NC2CCN(c3ccnc4cc(Cl)ccc34)C2)cc1 (stereo not drawn) | 100% (active) | 17% (inactive) | -2% (inactive) | 98% (active) | inactive | inactive | inactive | inactive
O=C(NCCc1ccccc1F)c1ccc(N2CCN(c3ccncc3)CC2)cn1 | 18% (inactive) | 8% (inactive) | -2% (inactive) | 93% (active) | inactive | inactive | inactive | inactive
CN1N=C2c3ccccc3CCC2C1c1ccc(C#N)cc1 (stereo not drawn) | 85% (active) | -9% (inactive) | 2% (inactive) | 95% (active) | inactive | inactive | inactive | inactive
CC(=O)Nc1ccc(CN2CCC(NC(=O)c3ccc(-c4cccc(Cl)c4)s3)CC2)cc1 | 59% (active) | 34% (inactive) | 3% (inactive) | 97% (active) | inactive | inactive | inactive | inactive
Cc1cccc2[nH]c(-c3cccc(-c4cccc(NC(=O)N[C@@H]5C[C@H]5c5ccccc5)c4)c3)nc12 | 28% (inactive) | -4% (inactive) | -1% (inactive) | 98% (active) | inactive | inactive | inactive | inactive
CCc1cn2c3c(cc(C(=O)N[C@@H](Cc4cccc(Cl)c4)[C@H](O)CNC4CC4)cc13)N(C)S(=O)(=O)CC2 | 98% (active) | 10% (inactive) | -1% (inactive) | 98% (active) | inactive | inactive | inactive | inactive
O=S(=O)(NCCN1CCCC1)c1ccc(-c2ccc(CNCc3ccc(F)cc3)cc2)cc1F | 21% (inactive) | 40% (inactive) | 2% (inactive) | 82% (active) | inactive | inactive | inactive | inactive
CC(C)COc1ccc(Cl)cc1Cc1ccc(-c2nc3ccc(N4CCN(C)CC4)cc3[nH]2)o1 | 41% (inactive) | 6% (inactive) | 0% (inactive) | 102% (active) | inactive | inactive | inactive | inactive
O=C(Cc1ccccc1)NC(CCN1CCC(NC(=O)c2ccc(Cl)cc2)CC1)c1ccc(Cl)c(Cl)c1 (stereo not drawn) | 23% (inactive) | 17% (inactive) | -2% (inactive) | 85% (active) | inactive | inactive | inactive | inactive
CN1CCN(Cc2cc3cc(NC(=O)/C=C/c4cccc(Cl)c4)ccc3s2)CC1 | 72% (active) | 54% (active) | 1% (inactive) | 100% (active) | inactive | inactive | inactive | inactive
Clc1ccc(Nc2nc(-c3ccccn3)cs2)nc1 | 90% (active) | 36% (inactive) | -1% (inactive) | 95% (active) | inactive | inactive | inactive | inactive
NCc1cccc(-c2ccc(CNC3CCN(Cc4ccccc4)CC3)cc2)c1 | 3% (inactive) | 2% (inactive) | 0% (inactive) | 95% (active) | inactive | inactive | inactive | inactive
CNC(=O)c1cnc(Nc2ccc(N3CCOCC3)cc2)nc1Nc1cccc(OC)c1 | 41% (inactive) | 2% (inactive) | -2% (inactive) | 96% (active) | inactive | inactive | inactive | inactive
C[C@H](Cc1ccc(OCCCCOc2ccc(C[C@@H](C)NC[C@H](O)c3cccc(Cl)c3)cc2)cc1)NC[C@H](O)c1cccc(Cl)c1 | 92% (active) | 68% (active) | 7% (inactive) | 100% (active) | inactive | inactive | inactive | inactive
O=C1C2=C(Nc3ccccc3SC2c2ccccc2)c2ccccc21 (stereo not drawn) | 94% (active) | 5% (inactive) | -7% (inactive) | 86% (active) | inactive | inactive | inactive | inactive
CCCN(CCC)C(=O)c1cc(C(=O)N[C@@H](Cc2ccccc2)[C@H](O)CNC(C)(C)c2cccc(C(F)(F)F)c2)cc(N2CCCCS2(=O)=O)c1 | 98% (active) | 19% (inactive) | -4% (inactive) | 99% (active) | inactive | inactive | inactive | inactive
CCCN(Cc1nnc(-c2cccs2)o1)C(=O)C1COc2ccccc2O1 (stereo not drawn) | 49% (inactive) | 1% (inactive) | 0% (inactive) | 87% (active) | inactive | inactive | inactive | inactive

Structure (SMILES) | growth inhibition [1] | inhibition [2] | inhibition [3] | growth inhibition [4] | outcome [5] | outcome [6] | outcome [7] | outcome [8]
CN1Cc2ccc(NS(=O)(=O)c3ccc(-c4ccoc4)cc3)cc2C1 | 2% (inactive) | -3% (inactive) | -2% (inactive) | 97% (active) | inactive | inactive | inactive | inactive
CCOC(=O)C(Oc1ccc2ccccc2c1)C(=O)OCC | 0% (inactive) | 8% (inactive) | -4% (inactive) | 98% (active) | inactive | inactive | inactive | inactive
O=C(/C=C/c1ccc(Cl)c(Cl)c1)NCCCCCN1CCC(n2c(=O)[nH]c3ccccc32)CC1 | -1% (inactive) | 38% (inactive) | 2% (inactive) | 97% (active) | inactive | inactive | inactive | inactive
Fc1ccc2nc(-c3cccc(-c4cccc(CNCCc5ccncc5)c4)c3)[nH]c2c1 | 88% (active) | 22% (inactive) | 2% (inactive) | 100% (active) | inactive | inactive | inactive | inactive
COc1ccc(NCc2cccc(-c3cccc(CNCCc4ccccc4)c3)c2)cc1 | 14% (inactive) | 41% (inactive) | 0% (inactive) | 96% (active) | inactive | inactive | inactive | inactive
COc1ccc(CON2C(N)=NC(N)=NC2(C)C)cc1OC | 97% (active) | 68% (active) | 1% (inactive) | 96% (active) | inactive | inactive | inactive | inactive
Cc1ccc2[nH]cc(/C=C/C(=O)NC3CCC(CCN4CCc5ccc(C#N)cc5CC4)CC3)c2c1 (stereo not drawn) | 49% (inactive) | 11% (inactive) | -4% (inactive) | 93% (active) | inactive | inactive | inactive | inactive
CC(=O)c1ccc(NC(=O)CSc2nc(-c3ccccc3Cl)ns2)cc1 | 72% (active) | -13% (inactive) | -1% (inactive) | 89% (active) | inactive | inactive | inactive | inactive
CC1(C(=O)Nc2ccc([N+](=O)[O-])cc2O)CC2c3ccccc3C1c1ccccc12 (stereo not drawn) | 16% (inactive) | 37% (inactive) | 3% (inactive) | 98% (active) | inactive | inactive | inactive | inactive
CC1CC(NCCCNc2cc(=O)c3ccccc3[nH]2)c2c(Cl)c(Cl)cc(Cl)c21 (stereo not drawn) | 52% (active) | 6% (inactive) | 2% (inactive) | 87% (active) | inactive | inactive | inactive | inactive
COc1cc(F)c2ncc(Cl)c([C@@H](O)CN3CCC(NCc4ccc5c(n4)NC(=O)CO5)CC3)c2c1 | 100% (active) | 12% (inactive) | 1% (inactive) | 101% (active) | inactive | inactive | inactive | inactive
CCc1ccc(NC(=O)c2cccc(CN3CCCN(CC4CCCCC4)CC3)c2)cc1 | 41% (inactive) | 62% (active) | 4% (inactive) | 85% (active) | inactive | inactive | inactive | inactive
Cc1nc2nc(N)nc(N)c2c(C)c1Cc1cccc(C(F)(F)F)c1 | 23% (inactive) | 65% (active) | -2% (inactive) | 89% (active) | inactive | inactive | inactive | inactive
CN1CCN(c2nsc3ccc(-c4ccc(NC(=O)Nc5cc(C(F)(F)F)ccc5F)cc4)cc23)CC1 | 64% (active) | 100% (active) | -3% (inactive) | 99% (active) | inactive | inactive | inactive | inactive
Cc1ccc2nc(-c3cc(-c4ccc(OCc5ccccc5)cc4)cnc3N)[nH]c2c1 | 87% (active) | 33% (inactive) | 1% (inactive) | 91% (active) | inactive | inactive | inactive | inactive
CC1CN(c2cc(=O)n(Cc3cccc(NC(=O)Nc4ccc(-c5ccccc5)cc4)c3)cn2)CC(C)N1 (stereo not drawn) | 63% (active) | 2% (inactive) | -2% (inactive) | 101% (active) | inactive | inactive | inactive | inactive
COc1ccc2nccc([C@@H](O)CN3CCC(NCc4cc5cccc6c5n(c4=O)CCC6)CC3)c2c1 | 97% (active) | 33% (inactive) | 1% (inactive) | 98% (active) | inactive | inactive | inactive | inactive
O=C(Nc1ccccc1)N(Cc1ccccc1-c1cccc(CNCCc2ccccc2)c1)C1CCN(Cc2ccccc2)CC1 | 59% (active) | 95% (active) | 4% (inactive) | 100% (active) | inactive | inactive | inactive | inactive
O=C(Nc1cccc(CN2CCCN(Cc3ccc4c(c3)OCO4)CC2)c1)c1ccc(-c2ccccc2)cc1 | 19% (inactive) | 48% (inactive) | -10% (inactive) | 90% (active) | inactive | inactive | inactive | inactive
COc1ccc(CNC2CCN(C)CC2)cc1-c1ccc(OC)c(S(=O)(=O)NCc2ccccc2)c1 | 95% (active) | 10% (inactive) | 5% (inactive) | 99% (active) | inactive | inactive | inactive | inactive
